# Source: PubChem BioAssay (NCI)
# This is part of a sample that, as a whole, favours compounds with a hit. Of some 83,000 tested, about 20% had one in any assay.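 Testing used 96-well plates and a 48-hour single-concentration exposure. Example: -40 means 40% of the starting cells died.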 A number with no mark means an inactive call. Calls of active or inactive are those of the source. Rule for the calls: active = growth percent below 10; inactive = the rest.
# What was measured:
# Assay in all cases: NCI-60 one-dose screen, 48 h (100 = growth as untreated, 0 = no growth, -100 = all killed)
# Conditions in all cases: 10 µM unless noted
# SK-MEL-2 melanoma = tested on: SK-MEL-2 melanoma
# EKVX NSCLC = tested on: EKVX NSCLC
# SN12C renal = tested on: SN12C renal
# UO-31 renal = tested on: UO-31 renal
# TK-10 renal = tested on: TK-10 renal
# ACHN renal = tested on: ACHN renal
# CAKI-1 renal = tested on: CAKI-1 renal
# A498 renal = tested on: A498 renal
# CCRF-CEM leukemia = tested on: CCRF-CEM leukemia
# MOLT-4 leukemia = tested on: MOLT-4 leukemia
SMILES,growth (SK-MEL-2 melanoma),growth (EKVX NSCLC),growth (SN12C renal),growth (UO-31 renal),growth (TK-10 renal),growth (ACHN renal),growth (CAKI-1 renal),growth (A498 renal),growth (CCRF-CEM leukemia),growth (MOLT-4 leukemia)
CCCc1cc(=O)oc2c(C(=O)CC(C)C)c(O)c(CC=C(C)C)c(O)c12,14.1%,13.7%,11.6%,20%,27.4%,27.5%,11.1%,-16.3% (active),12.9%,19.1%
CCOC(=O)C/C(=N\Nc1cc(=O)[nH]c2ccc(C)cc12)C(=O)OCC,108%,109%,101%,86.7%,101%,99%,94.6%,112%,-57.2% (active),18.3%
CCOC(=O)c1c(NC(=O)c2ccccc2)sc2c3c(ccc12)OCN(C)C3,-34.4% (active),26.3%,20.4%,-75.6% (active),68.5%,-68.7% (active),-42% (active),46.5%,-0.327% (active),-33% (active)
O=C1C=C(SCCO)C(=O)c2ccccc21,28.4%,53.5%,-87.1% (active),-37.4% (active),95.9%,-74% (active),47.5%,113%,-14.4% (active),2.43% (active)
COC(=O)/C(CCC=C(C)C)=C1\[C@@H](OC(C)=O)C[C@@]2(C)[C@H]1C/C(=N/O)[C@H]1[C@@]3(C)CC/C(=N\O)[C@@H](C)[C@@H]3CC[C@@]12C,96.7%,100%,95.1%,77.5%,119%,102%,76.1%,111%,87.3%,72.1%
N#Cc1ccc(/C=C/c2cn(-c3ccccc3)nc2-c2cccc([N+](=O)[O-])c2)cc1,76.3%,66.8%,48.1%,79.3%,76.9%,32.7%,71.1%,97%,88.3%,97.6%
COc1ccc(-c2cc(-c3cccnc3)nc3sc4c(N)c(C(C)=O)c(-c5ccccc5)nc4c23)cc1OC,89.1%,87.4%,80.3%,51.8%,77.6%,81.1%,61.8%,71.7%,70.5%,72.5%
N#Cc1ccc(O)c(C2=NCC(c3ccc(-c4ccccc4)cc3)O2)c1 (stereo not given),-4.74% (active),15.6%,29.8%,1.37% (active),12.4%,11.6%,3.1% (active),48.6%,11.6%,0.755% (active)
CC/C(=C(\c1ccc(Cl)cc1)c1ccc(OCCN2CCCCC2)cc1)c1ccc(O)cc1,57.2%,68%,62.5%,38.4%,68.5%,60.4%,62.3%,87.2%,23.1%,-5.41% (active)
COc1cc2c(cc1-c1c(C)noc1C)ncc1nc(CN3CCOCC3)n([C@H](C)COC(F)F)c12,36.7%,49.6%,56.7%,14.1%,2.77% (active),36.1%,35.1%,-7% (active),44%,59.5%
O=C(O)c1cn(C2CC2)c2cc(N3CCN(C(=O)N/N=C/c4cccc5ccccc45)CC3)c(F)cc2c1=O,101%,102%,96.6%,80.1%,94.1%,101%,90.1%,86.1%,112%,100%
CNC(=O)Nc1ccc(-c2ccc3ncnc(Nc4cccc(Cl)c4)c3c2)cc1,65.9%,2% (active),62.3%,46.5%,-3.72% (active),34.2%,32.1%,-8.06% (active),44.5%,36.7%
COc1cc(Cc2cc(OC)c(O)c(OC)c2)cc(OC)c1O,76.6%,110%,97.7%,120%,107%,106%,73.9%,88.6%,59.9%,74.9%
CCOC(=O)c1nnn(Cc2cc(=O)oc3ccc(O)cc23)c1C,111%,105%,96.2%,91.8%,101%,105%,96.7%,101%,82.9%,100%
COCC(=O)Oc1cc(-c2ccc(C)cc2C)c(OC(=O)COC)c(-c2ccc(C)cc2C)c1,28.9%,57.1%,56.4%,47.7%,70.9%,-18% (active),9.83% (active),68.7%,38.9%,21.7%
N=C(N)c1ccc(-c2ccc(-c3cc(Cl)cc(Cl)c3)s2)s1,83.4%,-12.2% (active),-65.4% (active),-40.2% (active),-26.5% (active),-54.2% (active),2.68% (active),73.6%,-12.4% (active),-41.9% (active)
NS(=O)(=O)c1ccc(C(=O)N=Nc2c(O)[nH]c3ccc(Cl)cc23)cc1,105%,95.8%,94.9%,83.8%,115%,107%,92.6%,75.3%,99.7%,107%
O=C(/C=C/c1ccccc1)N(C1CCCCC1)C1CCCCC1,82.9%,85.1%,97.3%,97%,112%,86%,66.8%,93.4%,79.6%,92.1%
O=C(c1ccc(Br)cc1)C(Br)C(c1ccc(Cl)cc1)C(c1ccccc1)[N+](=O)[O-] (stereo not given),110%,79.9%,101%,79%,103%,102%,88.7%,87.5%,90.3%,89.7%
O=C1NC(=O)C(c2coc3cc(Br)ccc23)=C1c1c[nH]c2ccccc12,34.1%,54%,55%,58%,80.8%,71.3%,39.2%,5.34% (active),29.1%,26%
O=c1c2ccccc2n(C[C@H]2CO2)c2ccccc12,-64.5% (active),16.3%,6.14% (active),-27.5% (active),4.13% (active),-26.6% (active),-9.84% (active),96.1%,6.9% (active),0.563% (active)
O=C1/C(=C/c2ccc(Cl)cc2)CN(C(=O)C(Cl)Cl)C/C1=C\c1ccc(Cl)cc1,-15% (active),-60% (active),-75.7% (active),-99.7% (active),-83.7% (active),-100% (active),-71% (active),-95.8% (active),7% (active),-12.5% (active)
Fc1ccc2[nH]cc(-c3nc(-c4c[nH]c5c(Cl)nccc45)cs3)c2c1,73.4%,63.2%,65.9%,21.8%,33.8%,17.7%,49.2%,14%,28.5%,38.2%
Cc1nc2sc(C(=O)Nc3ccccn3)c(N)c2cc1C(C)O (stereo not given),53.9%,86%,93.7%,78.4%,79.4%,89%,85.5%,77.1%,49.6%,64.1%
S=c1ccnc[nH]1,96.6%,118%,96.8%,82.5%,127%,99.4%,104%,112%,123%,107%
N#C/C(=C\c1ccc(-c2cccc(Cl)c2)o1)C(=O)Nc1ncc(Cc2ccc(Cl)cc2)s1,97.2%,69.4%,35.9%,23.7%,69.9%,31.4%,51.6%,74.1%,43.6%,87.1%
CCOC(=O)CC1CSC(N/N=C/c2ccc(F)c(Br)c2)=N1 (stereo not given),104%,104%,114%,82.9%,102%,106%,95.5%,95.7%,90%,88.5%
